Here are results for 26 compounds from PubChem BioAssay (Tox21).

For test [1], the target named is Thyrotropin-releasing hormone receptor (Homo sapiens) (UniProt P34981). The experiment in a line: qHTS assay to identify small molecule agonists of the thyrotropin-releasing hormone receptor (TRHR) signaling pathway (AID 1346891; calls by dose curve; also: series mostly up to about 58 µM). In outline: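 Agonist-mode intracellular calcium readout: kinetic fluorescence over 3 min at 1 s intervals after compound addition to TRHR-HEK293 cells (18 h seeded, 2 h dye-loaded at 37 C). Fifteen concentrations, triplicates.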

Test [2] is described as follows: Human pregnane X receptor (PXR) small molecule agonists, qHTS cell viability counter screen (AID 1346977). Also: nearly all actives have a fitted effect of over 50% in size. Also: potency is read from the fitted curve at half-maximal effect. In outline: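 Same-well viability read: CellTiter-Fluor added after 23 hr compound exposure, fluorescence measured 1 hr later. Cells were PXR-Luc HepG2 seeded at 2,000/well in 5% charcoal-stripped FBS medium, rested 5 hr before dosing at 37 C.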
(In general: In qHTS, concentration-response curves come from the screen itself.)

Test [3] is described as follows: Caspase-3/7 induction in HepG2 cells by small molecules, qHTS assay (AID 1346978). Also: nearly all actives have a fitted effect of over 15% in size. In outline: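 Caspase-3/7 induction was measured by Caspase-Glo 3/7 luminescence (30 min, room temperature) after a 17 hr compound exposure of wild-type HepG2 cells seeded at 2,000 per well and pre-incubated 5 hr.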
Test [4] in a line: Caspase-3/7 induction in CHO-K1 cells by small molecules, qHTS cell viability counter screen (AID 1346979). Also: nearly all actives have a fitted effect of over 35% in size. Also: potency is read from the fitted curve at half-maximal effect. In outline:
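Cytotoxicity counter screen: CellTiter-Fluor added to compound-treated wild-type CHO-K1 cells at 16 h (37C, 5% CO2), fluorescence measured 1 h later; same wells as caspase-3/7 measurement.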

The nature of test [5]: Caspase-3/7 induction in CHO-K1 cells by small molecules, qHTS assay (AID 1346980). Also: nearly all actives have a fitted effect of over 15% in size. In outline:
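Luminescent Caspase-Glo 3/7 read (30min, room temperature) quantified apoptosis induction. Cells were wild-type CHO-K1, treated with compound for 17hr at 37 C and 5% CO2.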

A short description of test [6]: Caspase-3/7 induction in HepG2 cells by small molecules, qHTS cell viability counter screen (AID 1346981). Also: nearly all actives have a fitted effect of over 30% in size. Also: potency is read from the fitted curve at half-maximal effect. In outline:
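Counter screen for cytotoxicity: HepG2 exposed 16 hr to compounds, then CellTiter-Fluor viability signal (fluorescence, 1 hr reagent incubation).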

The target of test [7] is Nuclear receptor subfamily 1 group I member 2 (Homo sapiens) (UniProt O75469). The experiment in a line: Human pregnane X receptor (PXR) small molecule agonists, qHTS assay (AID 1346982). Also: nearly all actives have a fitted effect of over 35% in size. Also: potency is read from the fitted curve at half-maximal effect. In outline:
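Luminescence (ONE-Glo, 30 min RT) after 24 hr compound exposure of PXR-Luc HepG2 cells; cells rested 5 hr post-plating in 5% charcoal-stripped FBS medium.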

In test [8] the target is Nuclear receptor subfamily 1 group I member 2 (Rattus norvegicus) (UniProt Q9R1A7). In words: Rat pregnane X receptor (rPXR) activation by small molecules, qHTS assay (AID 1346983). Also: nearly all actives have a fitted effect of over 20% in size. Also: potency is read from the fitted curve at half-maximal effect. Particulars: rPXR luciferase reporter cells, One-Glo luminescence, 24 h; max activation: active compounds read high. In outline: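 Luminescent readout (One-Glo luciferase, 30 min room temperature) followed 24 hr compound treatment at 37 C of rPXR cells plated 2,000 per well and preincubated 5hr; qHTS format with compounds delivered in DMSO.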

Test [9] concerns the target Nuclear receptor subfamily 1 group I member 2 (Homo sapiens) (UniProt O75469). The experiment in a line: CYP3A4 induction through human pregnane X receptor (PXR) by small molecules, qHTS assay (AID 1346984). Also: nearly all actives have a fitted effect of over 40% in size. Also: potency is read from the fitted curve at half-maximal effect. In outline:
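DPX-2 reporter cells; 24h cpd, 37C; Luciferin-IPA 3uM final x3h; One-Glo 30 min RT; lumi read.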

Test [10] has the same target. The experiment in a line: Human pregnane X receptor (PXR) activation by small molecules, qHTS assay (AID 1346985). Also: nearly all actives have a fitted effect of over 40% in size. Also: potency is read from the fitted curve at half-maximal effect. In outline:
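DPX-2 cells (HepG2 co-transfected with a PXR response element and a CYP3A4-promoter luciferase construct) were seeded at 2,000 per well, rested 5 hr at 37C, then exposed to DMSO-dissolved compounds for 24 hr. Activation was read as luciferase luminescence.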

Unmarked numbers belong to inactive results. Records with an inconclusive call do not appear. Calls of active or inactive are those of the source. Unless noted, calls follow the shape of the dose curve; as a rule, active = well fitted curve in the direction sought with a large enough effect in the repeat runs; inconclusive = weak or mixed curves; inactive = no such curve, though single readings can be large; an effect the other way counts as inactive or inconclusive.
% is scaled to controls: 0 for no effect and ±100 for the full control effect.

Chain of Thyrotropin-releasing hormone receptor (Homo sapiens) (P34981 whole entry, looked up): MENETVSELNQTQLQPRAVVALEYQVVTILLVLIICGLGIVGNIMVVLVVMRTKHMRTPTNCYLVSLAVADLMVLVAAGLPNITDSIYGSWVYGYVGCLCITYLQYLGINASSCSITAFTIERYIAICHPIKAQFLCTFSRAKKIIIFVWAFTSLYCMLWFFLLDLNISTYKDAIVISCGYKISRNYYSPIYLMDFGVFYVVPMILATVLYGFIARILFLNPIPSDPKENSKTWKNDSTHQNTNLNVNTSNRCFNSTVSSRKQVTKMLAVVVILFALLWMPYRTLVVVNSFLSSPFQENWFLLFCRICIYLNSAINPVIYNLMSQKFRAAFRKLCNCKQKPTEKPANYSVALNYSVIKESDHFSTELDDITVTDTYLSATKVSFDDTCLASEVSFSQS
Chain of Nuclear receptor subfamily 1 group I member 2 (Rattus norvegicus) (Q9R1A7 whole entry, looked up): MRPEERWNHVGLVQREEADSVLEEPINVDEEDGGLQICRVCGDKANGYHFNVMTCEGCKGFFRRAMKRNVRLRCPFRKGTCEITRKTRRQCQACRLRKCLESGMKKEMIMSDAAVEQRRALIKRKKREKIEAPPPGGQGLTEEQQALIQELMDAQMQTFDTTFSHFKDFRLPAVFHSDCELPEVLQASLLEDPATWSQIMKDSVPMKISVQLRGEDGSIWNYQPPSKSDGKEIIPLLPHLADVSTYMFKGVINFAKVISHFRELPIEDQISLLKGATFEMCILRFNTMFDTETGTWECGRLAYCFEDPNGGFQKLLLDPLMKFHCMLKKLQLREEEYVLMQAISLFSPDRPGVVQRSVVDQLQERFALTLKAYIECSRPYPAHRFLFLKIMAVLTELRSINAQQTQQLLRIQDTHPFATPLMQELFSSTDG
Chain of Nuclear receptor subfamily 1 group I member 2 (Homo sapiens) (O75469 whole entry, looked up): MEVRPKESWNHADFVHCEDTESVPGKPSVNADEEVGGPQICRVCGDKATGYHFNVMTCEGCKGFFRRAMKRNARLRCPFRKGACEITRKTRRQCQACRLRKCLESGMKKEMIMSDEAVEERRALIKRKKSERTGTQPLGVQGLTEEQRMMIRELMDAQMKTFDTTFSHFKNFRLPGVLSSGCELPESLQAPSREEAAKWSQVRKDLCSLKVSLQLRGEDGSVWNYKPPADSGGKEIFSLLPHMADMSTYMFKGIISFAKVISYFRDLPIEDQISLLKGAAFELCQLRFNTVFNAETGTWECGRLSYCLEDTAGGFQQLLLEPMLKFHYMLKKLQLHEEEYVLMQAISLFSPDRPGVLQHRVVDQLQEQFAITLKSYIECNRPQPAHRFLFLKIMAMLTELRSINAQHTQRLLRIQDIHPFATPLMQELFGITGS

On to `CC(=O)N(CC(O)CN(C(C)=O)c1c(I)c(C(=O)NCC(O)CO)c(I)c(C(=O)NCC(O)CO)c1I)c1c(I)c(C(=O)NCC(O)CO)c(I)c(C(=O)NCC(O)CO)c1I` (stereo not drawn), for which the Potency result in [1], in test [2], in test [3], in test [4], in test [6] and in test [7] was “inactive” in each case. Besides, the Potency entry in test [9] and in test [10] was “inactive” in each case. For the same compound, in test [5], the call was inactive. Besides, in test [8], the max activation was -0.58%.
Turning to `O=c1[nH]cnc2c1ncn2[C@@H]1O[C@H](CO)[C@@H](O)[C@H]1O`, the Potency result in test [1], in test [2], in test [3], in test [6], in [7] and in test [9] was “inactive” in each case. The Potency result in [10] is “inactive”. Also, in test [4], the Potency was 1.06 µM (active). In addition, the result in test [5] was inactive. Besides, the max activation in test [8] is -2.07%.
Regarding `CC(C)O`, the Potency result in test [1], in test [2], in test [3], in [4], in test [6] and in [7] was “inactive” throughout. Also, the Potency entry in [9] and in test [10] was “inactive” in each case. In test [5], the result was inactive. Moreover, the max activation in test [8] is -2.1%.
Turning to `NC/C=C/C(=O)O`, the Potency result in test [1], in test [2], in test [3], in test [4], in test [6] and in test [7] was “inactive” throughout. Also, the Potency entry in [9] and in [10] was “inactive” throughout. Further, the compound was classed as inactive in [5]. Also, the max activation in test [8] was -4.44%.
For the compound `CCC1(C)NC(=O)NC1=O` (stereo not drawn), the Potency entry in [1], in test [2], in test [3], in [4], in test [6] and in test [7] was “inactive” throughout. The compound was classed as inactive in test [5].
As for `O=S(=O)(O)C(F)(F)F`, the Potency entry in [1], in test [2], in test [3], in [4], in test [6] and in [7] was “inactive” throughout. For the same compound, the result in test [5] was inactive.
As for `Cc1nnc(SCC2=C(C(=O)O)N3C(=O)[C@@H](NC(=O)Cn4cnnn4)[C@H]3SC2)s1`, the Potency entry in [1], in test [2], in test [3], in test [4], in test [6] and in [7] was “inactive” in each case. The Potency entry in test [9] and in test [10] was “inactive” each time. In addition, in test [5], the call was inactive. Moreover, in test [8], the max activation is -4.1%.
As for `COc1ccc(Nc2ccc(OC)cc2)cc1`, the Potency entry in [1], in test [2], in [3], in test [4] and in test [6] was “inactive” each time. For the same compound, the compound was classed as inactive in test [5]. Further, in [7], the Potency was 24.8 µM (active).
As for `O=C(C(Cl)Cl)N1CCOC12CCCCC2`, the Potency result in test [1] and in test [3] was “inactive” each time. For the same compound, the Potency was 61.1 µM (active) in test [2], 61.1 µM (active) in [4], 61.1 µM (active) in test [6] and 34.4 µM (active) in test [7]. The compound was called inactive in test [5].
On to `FC(F)(F)C(F)(F)C(F)(F)C(F)(F)C(F)(F)C(F)(F)C(F)(F)C(F)(F)Br`, for which the Potency result in [1], in [2], in test [3], in test [4], in [6] and in [7] was “inactive” each time. Further, the Potency entry in test [9] and in test [10] was “inactive” each time. In addition, the outcome in [5] was inactive. In test [8], the max activation is -2.79%.
Turning to `CCCCCOc1ccc(C2SC(=O)NC2=O)cc1OCC` (stereo not drawn), the Potency entry in test [1], in test [2], in [3], in test [4] and in test [6] was “inactive” each time. The compound was classed as inactive in test [5]. For the same compound, the Potency in test [7] is 29.8 µM (active).
In the case of `Nc1ccc2ccccc2c1S(=O)(=O)O`, the Potency result in test [1], in test [2], in test [3] and in test [4] was “inactive” each time. Moreover, in test [5], the outcome was inactive. The Potency in test [7] was 62.3 µM (active).
`CC1(O)CSC(C)(O)CS1` (stereo not drawn): the Potency result in [1], in test [2], in test [3], in test [4], in [6] and in test [7] was “inactive” throughout.
In the case of `CCC(=O)O[C@]1(C(=O)SCF)[C@H](C)C[C@H]2[C@@H]3C[C@H](F)C4=CC(=O)C=C[C@]4(C)[C@@]3(F)[C@@H](O)C[C@@]21C`, the Potency entry in [1], in test [2], in test [3], in test [4], in test [6] and in [9] was “inactive” in each case. Besides, in test [5], the outcome was inactive. Besides, the Potency in test [7] is 0.473 µM (active); in [8] it was 1.58 µM (active); in test [10] it was 0.447 µM (active).
As to `Cc1c(-c2ccccc2)oc2c(C(=O)OCCN3CCCCC3)cccc2c1=O`, the Potency result in test [1], in test [2], in test [3], in test [4], in [6] and in test [7] was “inactive” in each case. Moreover, the Potency result in test [9] and in test [10] was “inactive” in each case. The compound was classed as inactive in test [5]. Moreover, the max activation in test [8] is -3.87%.
Turning to `CCC(=O)Nc1ccc(O)cc1`, the Potency entry in test [1], in test [2], in [3], in test [4], in [6] and in test [7] was “inactive” each time. Further, the Potency entry in test [9] and in [10] was “inactive” each time. In test [5], the compound was classed as inactive. The max activation in test [8] was -1.74%.
With `O=c1[nH]c(=O)n([C@H]2C[C@H](O)[C@@H](CO)O2)cc1C(F)(F)F`, the Potency result in test [1], in test [2], in test [3], in test [4], in [6] and in test [7] was “inactive” each time. Besides, the Potency entry in [10] was “inactive”. For the same compound, the compound was called inactive in [5]. Also, in test [8], the max activation was 3.55%.
Regarding `C=CC1CO1` (stereo not drawn), the Potency result in test [1], in test [2], in test [3], in [4], in test [6] and in [7] was “inactive” each time. In addition, the outcome in test [5] was inactive.
As for `CC/C=C\CCOC(=O)CCCCC`, the Potency result in test [1], in test [2], in [3], in test [4], in test [6] and in [7] was “inactive” throughout.
With `COC(=O)c1ccc(OC)cc1`, the Potency result in [1], in [2], in test [3], in test [4] and in [7] was “inactive” in each case. Moreover, in test [5], the compound was classed as inactive.
Consider `Oc1ccccc1C=NCc1ccccc1`, for which the Potency entry in [1], in test [3], in test [4], in test [6] and in test [7] was “inactive” throughout. Moreover, the compound was called inactive in test [5]. Moreover, the max activation in [8] is -0.218%. In addition, the Potency in test [9] is 14.1 µM (active).
With `Cc1ncc(CO)c(CN)c1O`, the Potency result in test [1], in test [2], in test [3], in test [6], in [7] and in [9] was “inactive” each time. The Potency entry in [10] is “inactive”. Also, the compound was classed as inactive in test [5]. Moreover, the max activation in [8] is -1.2%.
Turning to `COc1ccc2nc(NC(=O)Nc3ccccc3)sc2c1`, the Potency entry in test [1], in [2] and in test [3] was “inactive” in each case. The result in test [5] was inactive. Besides, the Potency was 1.88 µM (active) in [7] and 0.199 µM (active) in [8].
Turning to `CCCOc1ccc2c(c1)CC[C@@H]1[C@@H]2CC[C@]2(C)C(OC)CC[C@@H]12` (stereo partly drawn), the Potency result in test [1], in test [2], in test [3], in [6] and in test [7] was “inactive” in each case.
As to `CC1=C(CC(=O)O)c2cc(F)ccc2/C1=C\c1ccc(S(C)(=O)=O)cc1`, the Potency entry in test [1], in [2], in [3], in [6] and in [7] was “inactive” in each case.
Take `CN(C)CC[C@@H](c1ccc(Cl)cc1)c1ccccn1`: the Potency result in test [1], in test [3], in test [4] and in test [6] was “inactive” each time. Moreover, the outcome in test [5] was inactive.
